# Results as given in PubChem BioAssay (NCATS).
# Inconclusive results are not listed. A number with no mark means an inactive call. The call rests on the fitted dose curve; in most records, active means well fitted inhibition curve with a large enough effect; inconclusive means small, poorly fitted or top-dose-only effect; inactive means flat fitted curve, though single readings scatter.
# Target: Aldehyde dehydrogenase, mitochondrial (Homo sapiens) (UniProt P05091)
# Assay: qHTS for Inhibitors of the Aldehyde Dehydrogenase Family (ALDH2) Primary screen (AID 2061308);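 further: plate controls were vehicle for no effect and reference inhibitor for full effect; nearly all actives have a fitted effect of over 55% in size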
# Settings: ALDH2 enzyme inhibition qHTS, 1536-well; series mostly up to 56 µM; activity change, negative = inhibition: at the top concentration
row,SMILES,"activity change, negative = inhibition"
1,O=[S+]([O-])(c1c(F)cccc1F)N1CCN([S+](=O)([O-])c2csc3ccccc23)CC1,2.65%
2,CCNC(=O)c1ccc(-c2ccc3ncnc(NCCc4cnc[nH]4)c3c2)o1,2.73%
3,COc1ccc(C2=Nn3c(nnc3-c3ccccc3OC)SC2)cc1OCC1CC1,10.7%
4,Fc1ccc(Nc2nc(-c3ccnc(C(F)(F)F)c3)nc3ccccc23)cc1F,3.23%
5,O=C1CCCC2=C1C(c1c(Cl)cccc1Cl)N=C(Nc1nc3ccccc3o1)N2 (stereo not given),-4.96%
6,Cc1ccc(-c2cc(C(=O)Nc3cccc(Cl)c3)c3ccccc3n2)cc1C,2.47%
7,Cc1ccc(S(=O)(=O)Nc2cc(C)ccc2C(=O)Nc2nc(-c3ccccc3)cs2)cc1,1.25%
8,c1ccc(OCc2nnc3ccc(-c4ccccc4)nn23)cc1,-1.46%
9,CNC(=O)c1cnn2c(C)cc(C)nc12,-0.316%
10,CC(C)CN1CC2=C(C1=O)C(c1ccccc1Cl)N=C(Nc1nc3ccccc3o1)N2 (stereo not given),-23.2%
11,Cc1ccc(S(=O)(=O)Nc2ccc(C(=O)Nc3nc(-c4ccccc4)cs3)c(Cl)c2)cc1,-4.36%
12,Cc1ccc(OCCn2c(CCNC(=O)c3ccc[nH]3)nc3ccccc32)cc1,-11.2%
13,COC(=O)c1ccc(O)c2ncc(N(C)C)cc12,-4.72%
14,Cc1cc2c(s1)c1cnn(Cc3ccccc3)c(=O)c1n2C,9.33%
15,Fc1cc(Nc2nc(-c3ccncc3)nc3ccccc23)ccc1-c1ccnc(C(F)(F)F)c1,0.591%
16,C[C@@H]1CN(S(=O)(=O)c2c(F)cccc2F)CCN1S(=O)(=O)c1ccc2c(c1)OCCO2,1.89%
17,COc1ccc(OC)c(-c2nnc3n2N=C(c2ccc(OC)c(OC)c2)CS3)c1,6.88%
18,Cc1ccc(S(=O)(=O)Nc2cc(Cl)cc(C(=O)Nc3nc(-c4ccccc4)cs3)c2)cc1,9.16%
19,CC(C)c1ccccc1-c1nc(NCc2ccc(-c3cccnc3)cc2)c2occc2n1,20.4%
20,C/C=C(\C)C(=O)OC1C[C@@]2(COC(C)=O)O[C@H]2/C=C\[C@@]2(C)O[C@@H]2[C@H]2OC(=O)C(COC(C)=O)=C12 (stereo not given in full),5.45% [at 28 µM]

row,SMILES,"activity change, negative = inhibition"
1,O=C(Nc1ncc(Cc2ccc(C(F)(F)F)cc2)s1)c1ccco1,-14.2%
2,Cn1nnnc1Sc1ncnc2scc(-c3cccc(C#N)c3)c12,-3.76%
3,Cc1cc(C)nc(NC(=S)N2CCN(c3cccc(S(C)=O)c3)CC2)c1 (stereo not given),4.15%
4,CC(=O)c1ccc(N2CCN(S(=O)(=O)c3ccc4[nH]c(=O)oc4c3)CC2)cc1,1.26%
5,COc1ccc(C2Nc3ccccc3C(=O)N2Cc2ccccc2)cc1Oc1ccc(NC(C)=O)cc1 (stereo not given),-14.4%
6,Oc1cccc(C2NC(=S)Nc3cccc(F)c32)c1 (stereo not given),-4.93%
7,CC1(C)CC[C@]2(C(=O)O)CC[C@]3(C)C(=CCC4[C@@]5(C)C[C@@H](O)[C@H](O)[C@@](C)(CO)C5CC[C@]43C)C2C1 (stereo not given in full),-5.02% [at 28 µM]
8,Cc1nc(CN=C2NC3=C(C(=O)CCC3)C(c3[nH]ncc3Cl)N2)cs1 (stereo not given),-8.25%
9,O=C(Nc1ccccn1)c1sc2ccccc2c1Cl,-15.9%
10,COc1cccc(CCN2C(=O)c3ccccc3NC2c2ccc(OC)c(COc3c(C)cc(NC(C)=O)cc3C)c2)c1 (stereo not given),-12%
11,Oc1ccc(CNc2ccc3ccccc3n2)c2cccnc12,-7.94%
12,COc1ccc(OC)c(NC(=O)C(OC(=O)CNC(=O)c2ccccc2)c2ccccc2)c1 (stereo not given),8.09%
13,COc1cc(OC)cc(C2=Nn3c(nnc3-c3ccccc3OC)SC2)c1,10.2%
14,FC(F)(F)c1ccccc1-c1nc(NCc2ccc(Br)cc2)c2ccccc2n1,-46%
15,COC(=O)Nc1sc2c(c1-c1nc3ccccc3s1)CCNC2,10.4%
16,Cc1ccc(NC(=O)c2ccc(-c3nc4ccccc4[nH]3)cc2)cc1Br,2.26%
17,CS(=O)(=O)c1ccc(C(=O)OCC(=O)N2CCC(Cc3ccccc3)CC2)cc1[N+](=O)[O-],-18.9%
18,CCSC1=NS(=O)(=O)c2ccccc21,0.731%
19,COCCNc1nc(C)nc2c1nc(-c1ccccc1)n2CCN1CCCC1,2.7%
20,COc1ccc([S+](=O)([O-])Nc2ccc(-c3nc4ccccc4[nH]3)cc2)cc1OC,-1.39%
